RBX1-CUL1 inh: human ROC1-CUL1 E3 ligase inhibition. in vitro K48 di-Ub FRET, acceptor:donor ratio, 45 min. inhibition, % at 10 µM. actives 0.6% (n = 140,000); in the data active = inhibition above about 25%
Target sequence (P62877 whole entry, looked up): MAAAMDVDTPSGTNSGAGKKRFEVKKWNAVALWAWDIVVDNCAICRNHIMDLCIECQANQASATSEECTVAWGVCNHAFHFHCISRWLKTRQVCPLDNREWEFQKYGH
Target sequence (Q13616 whole entry, looked up): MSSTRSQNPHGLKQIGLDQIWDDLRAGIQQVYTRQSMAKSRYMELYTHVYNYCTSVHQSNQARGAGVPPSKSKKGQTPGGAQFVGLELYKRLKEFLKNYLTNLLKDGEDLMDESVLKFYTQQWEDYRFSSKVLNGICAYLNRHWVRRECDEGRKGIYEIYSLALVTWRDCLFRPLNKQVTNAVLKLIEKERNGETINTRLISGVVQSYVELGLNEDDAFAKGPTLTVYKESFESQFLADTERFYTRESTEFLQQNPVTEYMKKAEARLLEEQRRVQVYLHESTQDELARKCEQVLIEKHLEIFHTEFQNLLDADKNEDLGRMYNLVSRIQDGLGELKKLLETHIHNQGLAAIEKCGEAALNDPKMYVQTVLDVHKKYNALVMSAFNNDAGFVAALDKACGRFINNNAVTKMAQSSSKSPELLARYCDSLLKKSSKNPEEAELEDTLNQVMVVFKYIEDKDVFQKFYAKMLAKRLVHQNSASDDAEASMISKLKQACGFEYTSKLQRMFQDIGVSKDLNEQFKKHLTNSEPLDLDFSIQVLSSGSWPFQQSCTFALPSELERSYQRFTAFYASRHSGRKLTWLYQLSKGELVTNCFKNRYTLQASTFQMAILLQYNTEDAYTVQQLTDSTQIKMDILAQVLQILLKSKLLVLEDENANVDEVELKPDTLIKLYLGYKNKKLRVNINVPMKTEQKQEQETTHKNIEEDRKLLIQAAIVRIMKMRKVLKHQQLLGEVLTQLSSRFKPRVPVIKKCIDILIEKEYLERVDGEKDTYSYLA
Of the large screens only hits and unclear results are named; the others gave an inactive call. This excerpt belongs to a sample that is enriched for hits.

COC(=O)CN1C(=O)S/C(=C/c2ccc(-c3cccc(C(=O)O)c3C)o2)C1=O	none
COc1cc(C=C2C(=O)OC(c3ccccc3)OC2=O)cc(Cl)c1O (stereo not drawn)	none
CC(=O)Oc1cc(C(=O)Nc2ccc(Oc3ccccc3)cc2)cc(OC(C)=O)c1OC(C)=O	RBX1-CUL1 inh 38.5
CN=C1CC=CC=C(C(=O)/C=C/c2cccc(C(F)(F)F)c2)C1=O	RBX1-CUL1 inh 81
COc1c(I)cc(I)cc1/C=C1\C(=O)NN(c2ccc(Cl)c(Cl)c2)C1=O	RBX1-CUL1 inh 89
CCOc1c(Cl)cc(CNCC2CCCO2)cc1OC (stereo not drawn)	none
CC1=NN(c2ccccc2)C(=O)C1C(c1ccc(Cl)cc1)C1C(=O)N(c2ccccc2)N=C1C (stereo not drawn)	RBX1-CUL1 inh 61
CCc1ccc(N=C2NC(=O)/C(=C/c3cc(C)n(-c4ccncc4)c3C)S2)cc1	none
CC1(C(=O)N2CCC(N3CCCC(C(=O)NCCc4ccccc4)C3)CC2)CC1 (stereo not drawn)	none
C/C=C/c1nc(SC)c(C#N)c(=O)[nH]1	RBX1-CUL1 inh 62
Cc1ccc(C(=O)O)cc1-n1c(C)ccc1C	RBX1-CUL1 inh 96
Cc1ccc(N2C(=O)/C(=C/c3ccccc3)N=C2N(C(C)C)C(C)C)cc1	none
CCOC(=O)C1C(C)=Nc2nnnn2C1c1ccccc1Cl (stereo not drawn)	none
COCc1cc(CN2CCc3[nH]nc(-c4cccc(F)c4)c3C2)ccc1OC	none
O=[N+]([O-])c1ccc(N=Cc2cc3c(cc2[N+](=O)[O-])OCO3)c(Br)c1	none
O=C(CN1CCN(c2ccccc2)CC1)Nc1ccc(F)c(Cl)c1	none
Cc1ccc(/C=C/C(=O)Nc2nc(-c3ccc(C)c(C)c3)cs2)o1	none
CCCCCCOc1ccccc1/C=C1\C(=O)N(c2ccc([N+](=O)[O-])cc2)N=C1c1ccccc1	none
CC(C)CCn1c(=O)c2c(nc3oc(C(C)(C)C)cn32)n(C)c1=O	none
CCOC(=O)c1c(NC(=O)c2cccs2)sc(C)c1-c1ccc(OC)cc1	none
CCOC(=O)c1cccc(NC(=O)C(C)CC)c1 (stereo not drawn)	none
Cc1csc(=O)c(CN2CCCCC2)n1	none
O=C(NCC1CCCN(C(=O)Cn2cncn2)C1)c1ccc(-c2ccccc2)cc1 (stereo not drawn)	none
N#Cc1c(N)nc(SCC(=O)c2ccc(O)c(O)c2)c(C#N)c1-c1ccc(OCc2ccccc2)cc1	none
O=C1NN(c2cccc(Cl)c2)C(=O)/C1=C/c1cccc(I)c1	none
O=C1c2ccccc2CSc2c(O)cccc21	none
CCc1cccc(CC)c1N=Cc1cccc(C=Nc2c(CC)cccc2CC)c1	none
O=C1c2ccccc2-c2nc3nsnc3nc21	RBX1-CUL1 inh 87
CCOC(=O)c1c2n(c3c(=S)nc[nH]c13)CCC2	none
CC1(C)CNC(=O)C=C(c2ccccc2)C1	none
Cc1ccc(-n2nnc(C(=O)Nc3ccc(-n4nncc4C)cc3)c2C)cc1	none
CC1CCN(S(=O)(=O)Nc2ccc(F)cc2)CC1	none
Cn1cc(CN2CCOCC2)c(-c2ccc3c(c2)OCCO3)n1	none
Cc1ccc(/C=C/C(=O)O)o1	RBX1-CUL1 inh 35
O=C(N/N=C/c1ccc(Cl)c([N+](=O)[O-])c1)c1cccc(Cl)c1	none
CCC(C)C(=O)Nc1ccc(C)cc1C (stereo not drawn)	none
COC(=O)C(NC(=O)c1ccc(C)cc1)(Nc1cc(C)cc(C)n1)C(F)(F)F (stereo not drawn)	none
COc1cc(/C=C2\SC(=Nc3cccc(Br)c3)NC2=O)ccc1OCC(=O)O	RBX1-CUL1 inh 30
COC(=O)c1csc2nc(NCCCN(C)C)sc12	none
Cc1cc(=O)[nH]c(SCC(=O)c2ccc(O)c(O)c2)n1	none
COc1cccc(/C=C2/C(=O)NN(c3ccc(C)cc3)C2=O)c1	none
COc1ccc(Cc2n[nH]c3c2CN(C(=O)N2CCCCC2)CC3)cc1	none
CCOc1cccc(N2C(=O)c3ccccc3NC2c2c(O)ccc3ccccc23)c1 (stereo not drawn)	none
Cn1ccnc1CN1CCOC(Cc2cccc(C(F)(F)F)c2)C1 (stereo not drawn)	none
COc1cc(CO)cc(Br)c1OCC(=O)O	none
CN1C(=O)C(c2cccc(Cl)c2)C(=O)c2ccccc21 (stereo not drawn)	none
Cn1cccc1/C=N/Nc1nncc(-c2ccccc2)n1	none
CCOc1cc(Cl)c(NC(=O)c2ccccc2F)cc1OCC	none
CCN(CC)c1ccc(/C=C2/C(=O)NN(c3cccc(Br)c3)C2=O)cc1	none
CCOC(=O)c1cnn2c(C(F)(F)F)cc(-c3ccc(Cl)cc3)nc12	none
CCC1=C(C#N)C(=S)N=C2CCCC21 (stereo not drawn)	none
COc1cc(/C=C2\C(=O)NN(c3ccccc3)C2=O)cc(Cl)c1OCCCOc1ccc(Cl)cc1	none
COc1cc(/C=C2\C(=O)NN(c3ccccc3)C2=O)cc(Cl)c1OCCCOc1ccc(C)cc1	RBX1-CUL1 inh 92
CNc1ncnc(Sc2c(Br)c(=O)n(C)c(=O)n2C)c1N	RBX1-CUL1 inh 80.5
CC(=O)NS(=O)(=O)c1ccc(-c2ccc(C=C3C(=O)NC(=S)NC3=O)o2)cc1	RBX1-CUL1 inh 41
CCOc1cc(C2NN=C(c3ccccc3)S2)ccc1OCc1ccc(Br)cc1 (stereo not drawn)	none
CSCn1c(=O)c(=O)n(CSC)c2cc(Br)ccc21	none
COC1=CC(=NC#N)C(Br)=CC1=NC#N	RBX1-CUL1 inh 104
OCCN1c2ccccc2CCc2ccccc21	none
O=C(/C=C/c1ccco1)Nc1cccc(NC(=O)c2ccc(Cl)cc2Cl)c1	none
COc1cc(CNCc2ccccc2)ccc1OCCO	none
CC(C)(C)c1ccc(CNC23CN4CN(CN(C4)C2)C3)cc1	none
CCOc1ccc(-c2cc(-c3ccccc3)c3c(N)c(C(=O)Nc4ccc(Oc5ccccc5)cc4)sc3n2)cc1	none
CC(=O)N=C1C(=O)c2ccccc2C(=O)C1NCCOc1ccccc1 (stereo not drawn)	none
Cc1ccc(Nc2nc(N)nc(CN3CCN(c4ccc(F)cc4)CC3)n2)cc1C	none
Cc1ccc(S(=O)(=O)Nc2ccccc2C(C)(C)C)cc1	none
Cc1ccc(-c2ccc(/C=C3/SC(N4CCOCC4)=NC3=O)o2)c(Br)c1	none
CCc1ccc(N2NC(=O)/C(=C/c3cccc(Br)c3)C2=O)cc1	RBX1-CUL1 inh 40
O=C(c1ccc(F)cc1)n1cnnc1SCc1cccc2ccccc12	none
CCCCSc1nc2sc3c(c2c(=O)n1-c1ccc(C)cc1)C(C)CCC3 (stereo not drawn)	none
O=C(O)c1cc2c3c(c1)C1CC=CC1C(c1ccc(Br)cc1)N3CC1CC=CC21 (stereo not drawn)	RBX1-CUL1 inh 102
CC(=O)NCC(=O)N1CCC(C2CCN(Cc3ccc(Cl)cc3)C2)CC1 (stereo not drawn)	none
COc1ccccc1N1CCN(c2ncccc2CNCc2cnc[nH]2)CC1	none
O=C1NC(=S)N(c2ccccc2)C(=O)/C1=C/c1cc([N+](=O)[O-])c(O)cc1O	RBX1-CUL1 inh 94
CC(C)c1ccc(/C=C/c2nc(N)[nH]c(=O)c2[N+](=O)[O-])cc1	none
CC(C(=O)OCC(=O)c1ccc(-c2ccccc2)cc1)N1C(=O)c2c(Cl)c(Cl)c(Cl)c(Cl)c2C1=O (stereo not drawn)	none
COc1ccccc1N1CCN(c2nc(CNS(=O)(=O)c3ccccc3)nc3ccccc23)CC1	none
Cc1ccc(N2C(=O)/C(=C/c3ccc(-c4ccccc4)o3)C(=O)NC2=S)cc1Cl	none
CC(C)COc1cccc(C(=O)N2CCN(c3ncccn3)CC2)c1	none
CCOC(=O)C1=CN(c2ccc(F)cc2)C=C(C(=O)OCC)C1c1cccc(Cl)c1	none

Screening data: PubChem BioAssay, Pan Lab, Icahn School of Medicine at Mount Sinai
